# Compound activity as filed in PubChem.
# Pf growth 96h = P. falciparum growth inhibition at 96 hours; P. falciparum luciferase reporter growth, 96 h; AID 504834; Potency, µM (titrated, usually from 28.7 µM), without a hit: at the top dose activity change, negative = inhibition, actives largely listed as inhibitors; hit rate 6.9% among 320,000; also: % is scaled to controls: 0 for no effect and ±100 for the full control effect
#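 Readout is luminescence from an integrated firefly luciferase in P. falciparum. Red cells, 2% hematocrit and 0.05% parasitemia final, were cultured with compound through two parasite generations (96 hours) at 37 C, 5% CO2.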
# SARS PLpro yeast = blocks SARS-CoV papain-like protease in a yeast assay. S. cerevisiae expressing SARS-CoV PLpro, growth rescue. Potency, µM (series often up to 32.9 µM), for inactives: at the top dose activity, positive = growth rescue, most hits filed as activators. hit rate 0.19% among 330,000; calls by dose curve; also: 0% is about no effect; nearly all actives have a fitted effect of over 55% in size
# Sm TGR block = S. mansoni TGR enzyme inhibition; Q962Y6; purified TGR, DTNB reduction, TNB absorbance 405 nm; Potency, µM (titrated, usually from 114 µM), for the others: top-dose activity change, negative = inhibition, actives largely listed as inhibitors; hit rate 3% among 360,000; AID 485364; also: % is scaled to controls: 0 for no effect and ±100 for the full control effect; nearly all actives have a fitted effect of over 60% in size
#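 First, TGR (20 nM dispensed) and NADPH were mixed with compound. Second, a 15 min room-temperature incubation followed. Third, further NADPH and then DTNB were added to start the reaction. Finally, TNB absorbance was monitored kinetically.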
# Pf growth 48h = P. falciparum growth inhibition at 48 hours (one generation) | P. falciparum luciferase growth in erythrocytes, 48 h | Potency, µM (highest dose often 28.7 µM), for the others: top-dose activity change, negative = inhibition, actives largely listed as inhibitors | hit rate 5.9% among 310,000; also: % is scaled to controls: 0 for no effect and ±100 for the full control effect
#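 Firefly luciferase activity from engineered P. falciparum reports growth; inhibitors lower the luminescent signal. Cultures contained 2% hematocrit erythrocytes at 0.1% final parasitemia.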
# Numbers without * were called inactive; ? = inconclusive; . = not tested or not shown; [ ] = remark or other dose. In the library only some 12% were active in any assay of this set; here they are far more common. Unless noted, calls follow the shape of the dose curve; as a rule, active = well fitted curve in the direction sought with a large enough effect; inconclusive = small, poorly fitted or top-dose-only effect, or another doubt; inactive = no such curve, though single readings can be large; an effect the other way counts as inactive or inconclusive. Potency is read from the fitted curve at half-maximal effect.
SMILES,Pf growth 96h,SARS PLpro yeast,Sm TGR block,Pf growth 48h
COc1cc(OC)cc(OCC(O)Cn2cnc(-c3ccccc3)c2)c1 (centres undefined),1%,-2%,-11%,13µM*
OCCC#Cc1ccc(CN2CCN(CCc3ccccc3)C(CCO)C2)cc1 (centres undefined),8.3µM*,-2%,0%,?
COC(=O)c1sc(N)c(C(=O)OC)c1CSc1nnnn1C,9.3µM*,-1%,24%,10µM*
CCc1cccc(NC(=O)C2CCCN2S(=O)(=O)c2ccc3c(c2)n(C)c(=O)c(=O)n3C)c1 (centres undefined),-8%,-1%,-3%,-10%
O=[N+]([O-])c1ccc(COc2ccc(-c3[nH]ncc3-c3ccc(Cl)cc3)c(O)c2)cc1,?,-102%,-2%,2.3µM*
CNC(=O)c1c(NC(=O)C2=COCCO2)sc2c1CCCC2,13µM*,-12%,-1%,11%
COc1ccc(C(=O)NC(=S)NCc2ccco2)cc1OC,7.4µM*,-9%,?,0%
CC(OC(=O)c1cccs1)C(=O)NCc1ccco1 (centres undefined),?,4%,-5%,3%
COc1ccc(NC(=O)CCc2nc3ccccc3c(=O)[nH]2)cc1S(=O)(=O)N1CCCCC1,.,1%,.,.
CCN1C(=O)[C@@H]2[C@@H](c3ccc(SC4CCCCC4)c(OC)c3)N3CCC[C@@]3(C(=O)OC)[C@@H]2C1=O,?,-24%,-12%,8.3µM*
COc1ccc(-c2cc3nc(C)c(CCC(=O)N4CCN(c5ccccc5F)CC4)c(C)n3n2)c(OC)c1,.,.,-1%,.
COc1ccc(CCNC(=O)[C@@H](NC(=O)N2CC(=O)Nc3ccccc32)C(C)C)cc1OC,12µM*,-1%,-2%,-20%
CCC(Oc1ccccc1)C(=O)Nc1cc(C(F)(F)F)ccc1N1CCOCC1 (centres undefined),1.5µM*,0%,0%,1.7µM*
CCS(=O)(=O)c1nc(S(=O)(=O)c2ccc(Cl)cc2)c(NCCCN2CCCC2=O)s1,?,3%,-6%,-13%
Cn1c(SCc2ccccc2)nnc1C1CCCNC1 (centres undefined),-3%,2%,45µM*,1%
CN(Cc1ccccc1)CC1CCCN(CCc2ccccc2F)C1 (centres undefined),?,2%,-7%,?
O=C(NCC(c1cccnc1)N1CCOCC1)C(=O)Nc1cccc(Cl)c1 (centres undefined),.,.,5%,.
Cc1ccccc1-n1c(SCc2csc(Nc3ccccc3)n2)nnc1-c1cccnc1,9.3µM*,-8%,-8%,?
CCn1cc(C(=O)O)c(=O)c2cc(F)c(N3CCN(C(=S)NC(=O)c4ccccc4C)CC3)cc21,?,0%,-3%,?
COc1cccc(CN(C(=O)COc2ccc(Cl)c(C)c2)C2CCS(=O)(=O)C2)c1 (centres undefined),.,.,8%,.
COc1ccc2c(c1OC)C(=O)N1c3ccccc3N=C(c3ccc([N+](=O)[O-])cc3)CC21 (centres undefined),0%,4%,?,2.6µM*
COc1ccccc1NC(=O)CCCC(=O)OCC(=O)c1ccc(F)cc1,-3%,-2%,-4%,-10%
COc1cc2c(cc1OC)C(COc1ccc(C(C)C)cc1)N(C(=O)COc1ccccc1)CC2 (centres undefined),.,.,-5%,.
O=C(COC(=O)Cc1ccc(S(=O)(=O)N2CCOCC2)s1)Nc1ccc(F)cc1F,.,-5%,.,.
CCOc1ccc(S(=O)(=O)N2CN(c3cccc(C(C)=O)c3)c3nc4ccccc4nc32)cc1,.,2%,.,.
SMILES,Pf growth 96h,SARS PLpro yeast,Sm TGR block,Pf growth 48h
Cc1cccc(OCC(=O)Nc2ccc3c(c2)nc2n3CCOC2)c1,20%,-2%,1%,-15%
CCOC(=O)c1[nH]cnc1C(=O)NC1CCN(C(=O)OC(C)(C)C)CC1,?,2%,-22%,-8%
CCc1ccc(NC2CC(=O)N(CCc3ccc(OC)c(OC)c3)C2=O)cc1 (centres undefined),0%,-1%,14µM*,-2%[5.75 µM]
COc1cc(SC)ccc1C(=O)Nc1ccc2c(c1)CCC2,-49%,-3%,13%,49%
COc1cc(C(=O)n2nc(-c3ccco3)nc2NCc2ccc(Cl)cc2)cc(OC)c1OC,.,.,-25%,.
C=C1SC(=Nc2c(C)cccc2Cl)N(C(=O)c2sc3ccccc3c2Cl)C12CCCCC2,1.9µM*,2%,-3%,?
Cc1cccc(C)c1Nc1nnc(SCC(=O)NC(=O)c2cccn2C)s1,18%,14%,-2%,8%
C=CCn1c(=O)/c(=C/c2ccc(C)o2)s/c1=C(/C#N)C(=O)c1ccccc1,152%,16%,-15%[11.4 µM],.
Cc1ccc(CNC(=O)c2cc(S(=O)(=O)N3CCCCC3)ccc2N2CCOCC2)cc1,?,2%,-4%,8.3µM*
